A selection: hits, their analogues and other compounds. The true share with any hit is near 22%.
CHX counter – Cycloheximide Counterscreen for Small Molecule Inhibitors of Shiga Toxin; cell reporter, cycloheximide protein synthesis inhibition counterscreen; max response, %; hit rate 12% among 300,000; in the data active means max response mostly above about 13%, no sharp cut-off; inactive means mostly below about 14%; further: read at 38.3 µM for the half of the compounds with a filed dose; 0% is about no effect
Pf growth 48h – Primary qHTS for delayed death inhibitors of the malarial parasite plastid, 48 hour incubation; P. falciparum luciferase growth in erythrocytes, 48 h; Potency, µM (series often up to 28.7 µM), for inactives: at the highest dose activity change, negative = inhibition, actives largely listed as inhibitors; hit rate 5.9% among 310,000; AID 504832, 2011; further: potency means the concentration at half of the fitted maximal effect; on the % scale 0 is the no-effect control and ±100 the full control effect
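First compound was added to culture medium, then infected red cells at 0.1% parasitemia and 2% hematocrit (final). After incubation at 37 C under 5% CO2, luciferase detection reagent was dispensed and light output recorded.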
Shiga toxin inh – A qHTS for Small Molecule Inhibitors of Shiga Toxin; inhibition, % at 38.7 µM; Vero cells, Shiga toxin protein synthesis inhibition reporter; AID 2315, 2010; hit rate 9.2% among 290,000; in the data active means inhibition mostly above about 28%, no sharp cut-off; inactive means mostly below about 43%; further: 0% is about no effect
Pf growth 96h – Primary qHTS for delayed death inhibitors of the malarial parasite plastid, 96 hour incubation; P. falciparum luciferase reporter growth, 96 h; Potency, µM (series often up to 28.7 µM), without a hit: top-dose activity change, negative = inhibition, usual class: inhibitors; hit rate 6.9% among 320,000; further: potency means the concentration at half of the fitted maximal effect; on the % scale 0 is the no-effect control and ±100 the full control effect
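Two parasite generations (96 h, 37 C, 5% CO2) of compound exposure in infected erythrocytes (0.05% parasitemia, 2% hematocrit). Luciferase-reporter P. falciparum; decreased luminescence indicates inhibited growth, aimed at apicoplast-acting delayed death.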
LmPK inh – qHTS Assay for Inhibitors of Leishmania Mexicana Pyruvate Kinase (LmPK) | hit rate 0.37% among 290,000 | purified LmPK, Kinase-Glo ATP luminescence, 1 h | Q27686 | Potency, µM (highest dose often 57.5 µM), for the others: at the highest dose activity change, negative = inhibition, usual class: inhibitors; further: potency means the concentration at half of the fitted maximal effect; on the % scale 0 is the no-effect control and ±100 the full control effect
Target sequence (Q27686 whole entry, looked up): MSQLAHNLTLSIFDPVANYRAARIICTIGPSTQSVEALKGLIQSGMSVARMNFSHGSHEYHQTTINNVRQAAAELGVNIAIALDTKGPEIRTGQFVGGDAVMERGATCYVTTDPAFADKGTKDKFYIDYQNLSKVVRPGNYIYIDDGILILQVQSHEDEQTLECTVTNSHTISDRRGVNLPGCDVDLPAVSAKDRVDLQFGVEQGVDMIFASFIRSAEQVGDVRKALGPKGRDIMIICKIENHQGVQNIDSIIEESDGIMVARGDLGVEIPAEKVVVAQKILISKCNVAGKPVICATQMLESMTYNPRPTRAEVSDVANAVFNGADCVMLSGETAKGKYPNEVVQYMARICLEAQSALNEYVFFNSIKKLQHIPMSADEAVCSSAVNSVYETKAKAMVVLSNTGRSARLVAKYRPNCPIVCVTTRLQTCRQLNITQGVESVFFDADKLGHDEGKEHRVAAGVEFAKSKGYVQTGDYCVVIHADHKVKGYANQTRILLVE
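ATP generated from ADP (0.1 mM) and PEP (0.5 mM) by 0.1 nM LmPK over 1 h at room temperature (pH 7.2 imidazole buffer) was detected by coupled luciferase luminescence. Values were normalized to uninhibited and no-enzyme wells.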
An asterisk follows results filed as active; i = inactive; ? = inconclusive; . = no result given; + = active, no number; [ ] = dose if it differs, or a comment. Unless noted, the call rests on the fitted dose curve; in most records, active means well fitted inhibition curve with a large enough effect; inconclusive means small, poorly fitted or top-dose-only effect, or another doubt; inactive means no such curve, though single readings can be large or run the other way.

SMILES	CHX counter	Pf growth 48h	Shiga toxin inh	Pf growth 96h	LmPK inh
CCOc1cc(/C=N/NC(=O)CCCC(=O)NC2CCCCC2)ccc1O	-5	2%	-3	?	-4%
COc1ccc(C(CCN2CCCC(C)C2)c2c(O)cc(OC)cc2OC)cc1 (centres undefined)	-7	.	-7	.	.
C#CCOCCOCCOCCNc1nc(N2CCN(C(=O)[C@H](C(C)C)n3cc(CCO)nn3)CC2)nc(N2CCN(C(=O)[C@H]([C@@H](C)CC)n3cc(CCCCN)nn3)CC2)n1	-4	?	-12	?	1%
COc1cc(C2CC(=O)c3c([nH]c(C(=O)OCCOC(C)C)c3C)C2)cc(OC)c1OC (centres undefined)	-3	7.4µM*	-14	?	2%
Cc1ccccc1OCC(=O)N1CCCc2ccccc21	33*	-8%	+	-21%	-5%
CCOC(=O)c1ccc(NC(=O)CCc2nc(-c3ccc(C)cc3)no2)cc1	12	?	28	3.7µM*	6%
Cc1cc(C)nc(NC(=O)/C=C/c2ccccc2Cl)n1	45*	76%	70*	36%	-9%
Cc1ccc(Nc2nc(N)c3ccccc3n2)cc1C	20*	?	37*	?	-17%
Cc1ccc(C)c(C(=O)CN2C3=NCCCN3c3ccccc32)c1	-4	7.4µM*	-24	9.3µM*	-5%
CC(C)N1CCN(S(=O)(=O)c2ccccc2)CC1	-3	12%	-2	13%	-9%
CCOC(=O)C1=C(C)N=C2SC(C)C(=O)N2C1c1ccc(C(=O)OC)cc1 (centres undefined)	-1	3%	-9	3.7µM*	8%
COC(=O)CN(c1cc(Cl)ccc1OC)S(=O)(=O)c1ccc(C)cc1	1	2.1µM*	3	-14%	-2%
COc1ccc(C)cc1NC(=O)C1CCN(S(=O)(=O)c2ccc3c(c2)NC(=O)CO3)CC1	-7	-25%	2	54%	-8%
CCOC(=O)N1CCN(C(=O)C(=O)Nc2sc3c(c2C(=O)O)CC(C)(C)OC3)CC1	-2	-18%	-15	?	4%
N#Cc1c(-c2ccccc2)nc(SCC(=O)N2c3ccccc3Sc3ccccc32)[nH]c1=O	-2	-4%	1	100%	3%
COc1cc(Cl)ccc1OCc1cc(C(=O)NCCCN2CCCC2=O)no1	14	?	19	?	11%
CCCC[C@]12Cc3ccccc3C(O1)c1c(cc(-c3ccccc3)oc1=O)O2	13	0.43µM*	+	1.5µM*	-7%[11.5 µM]
COc1ccc(-n2c(SCC(=O)Nc3ccc(C(N)=O)cc3)nc3c([nH]c4ccccc43)c2=O)cc1OC	1	?	-11	12µM*	1%
CSc1ccc(-c2cc(=O)c3ccccc3o2)cc1	40*	40%	34*	?	-3%
O=C(O)c1cccc(-c2nc3ccccc3[nH]2)c1	27*	197%	32*	2.3µM*	-27%
CC(C)Oc1ccccc1/C=N/Nc1ccccc1[N+](=O)[O-]	65*	?	87*	8.3µM*	-2%
CCCCSc1nc(NCc2ccco2)c2c3c(sc2n1)COC(C)(C)C3	44*	10µM*	70*	?	3%
CCN(CC)S(=O)(=O)c1ccc2c(c1)C(=NO)c1cc(S(=O)(=O)N(CC)CC)ccc1-2	1	9.3µM*	26	8.3µM*	3%
COc1cccc(/C=C(\C#N)c2nc3ccc(C)cc3[nH]2)c1OCC(=O)O	27*	4%	40*	-2%	0%
Cc1ccn(C(=O)c2cc3c(C)nn(-c4ccccc4)c3s2)n1	9	31%	-12	?	-2%
SMILES	CHX counter	Pf growth 48h	Shiga toxin inh	Pf growth 96h	LmPK inh
Cc1nc(C)c(/C(O)=C\c2nc3ccc([N+](=O)[O-])cc3oc2=O)o1	10	34%	20	68%	2%
O=C(Nc1cccnc1)c1sc(Nc2ccccc2)nc1-c1ccccc1	-1	11%	-18	-5%	1%
Cn1cccc1C(NC(=O)c1ccccc1)C(Cl)(Cl)Cl (centres undefined)	-1	-19%	-3	-7%	1%
O=C(C1CCC(=O)N(C2CC2)C1)N(CCO)Cc1ccccc1 (centres undefined)	11	34%	8	?	5%
Fc1ccc(-c2csc3ncnc(Cl)c23)cc1	0	0.23µM*	13	?	2%
Cc1cccn2c(=O)nc(SCC(=O)c3ccccc3)nc12	.	21%	.	3%	.
Cc1nnc(SCc2ccc(F)cc2)s1	28*	46%	55*	.	-7%
CC1CCN(C(CNS(=O)(=O)c2ccccc2)c2ccccc2)CC1 (centres undefined)	.	-18%	.	-22%	.
Cc1cc(C)cc(Oc2ccccc2CO)c1	-2	-6%	7	10%	3%
c1cnc2c(Oc3ncnc4sccc34)cccc2c1	11	31%	27	53%	-1%
CCC(=O)c1ccc(OCC(O)CNC2CCCC2)cc1 (centres undefined)	1	-19%	.	?	-2%
Cc1cccc(C(=O)NCC(=O)OCC(=O)c2cc(C)n(CC3CCCO3)c2C)c1 (centres undefined)	48*	287%	89*	110%	5%
O=C(OCc1ccccc1Cl)c1ccccc1C(=O)c1ccccc1	19*	26%	65*	-46%	3%
COc1ccc(Cn2c(C3CC3)nc3ccc(NC(=O)C4CC4)cc3c2=O)cc1	24*	233%	84*	-11%	-10%
CC(C)(C)OC(=O)N1CCC(C(=O)N2CCOCC2)CC1	-1	42%	-16	5%	-3%
COCC(=O)Nc1nnc(-c2ccc(C(C)(C)C)cc2)s1	52*	13%	91*	16%	-4%
CN(C)c1ccc(/C=N/NC(=O)COc2ccccc2)cc1	38*	376%	44*	34%	-1%
CCOC(=O)c1cc(-c2ccccc2)sc1NC(=S)Nc1cc(C)ccn1	-2	?	-22	13µM*	5%
COc1cc(/C=N/Nc2nc(C)cc(C)n2)cc(OC)c1OC	4	-9%	22	?	-2%
C[C@H]1CN=C(N(C)C)N1CCC1CCCCC1	.	?	.	52%	.
O=c1[nH]c(=S)n(C2CC2)c(O)c1C=NCc1cccnc1	-2	1%	6	12%	-1%
CCc1ccc(N(CC(=O)NCc2ccco2)C(=O)CCC(=O)Nc2ccccn2)cc1	8	0%	31	-5%	6%
N/C(=N\OC(=O)c1ccccc1Cl)c1ccc(Cl)cc1	49*	214%	63*	37%	-16%
CCOC(=O)c1cnc2c(-c3ccccc3OC)c(C)nn2c1C	1	-1%	8	45%	-1%
CCOc1ccc(CSc2nc(C)cc(COC)c2C#N)cc1OCC	-3	13µM*	6	-15%	8%
